# Screens from PubChem BioAssay.
# Sfp inh: blocks B. subtilis Sfp PPTase activity | Q9F4F7 | Biochemical Sfp PPTase activity, qHTS | Potency, µM, for inactives: largest response in the series, negative = inhibition, hits mostly inhibitors | hit rate 3.5% among 310,000;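 also: the enzyme is Sfp with the accession as filed and its product quenches rhodamine fluorescence; potency is read from the fitted curve at half-maximal effect; 0% = enzyme reaction without inhibitor and -100% = no enzyme wells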
#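 After 15 min at room temperature with compound, 15 nM Sfp received 5 uM rhodamine-CoA plus 12.5 uM BHQ-2-ybbR (50 mM Hepes pH 7.6, 10 mM MgCl2). Rate came from the fluorescence difference over 30 min, ex 525/em 598 nm.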
# FBPA coupling cs: inhibits coupling enzyme system, counter-screen for aldolase hits. coupling enzyme system counterscreen, AmpLite Red fluorescence. activity change, negative = inhibition, % at 58.2 µM, hits read low. hit rate 0.67% among 290,000; in the data active = activity change below about -30%
#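 Coupling enzymes only (glyceraldehyde-3-phosphate) + compound, at 57.5 uM final, 10 min RT; add substrate/coupling/AmpLite Red mix, 20 min RT; fluorescence ex 525/em 598 nm. Actives flag coupling-system interference.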
# Tau ThT inhib: blocks human tau fibril formation measured by thioflavin T | recombinant tau K18 P301L, heparin-induced fibrillization, ThT fluorescence | Potency, µM (titrated, usually from 57.4 µM), without a hit: at the highest dose activity, negative = inhibition, actives largely listed as inhibitors | hit rate 2.1% among 270,000 | AID 1460; also: potency is read from the fitted curve at half-maximal effect; nearly all actives have a fitted effect of over 55% in size
# Target sequence (P10636 561-689 P618L limits assumed): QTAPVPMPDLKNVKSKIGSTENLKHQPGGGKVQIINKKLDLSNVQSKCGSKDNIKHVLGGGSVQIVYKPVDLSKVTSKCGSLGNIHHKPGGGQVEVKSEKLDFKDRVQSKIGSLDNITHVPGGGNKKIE
#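 Aggregation was driven by heparin (20 uM final) acting on recombinant tau […] bearing P301L in 100 mM sodium acetate pH 7; fibrils were detected with Thioflavin T.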
# G9a inh: inhibitors of human histone lysine methyltransferase G9a; hit rate 8.8% among 350,000; AID 504332; Q96KQ7; G9a H3K9 monomethylation, AlphaScreen, 2 h; Potency, µM (titrated, usually from 102 µM), inactives show top-dose activity, negative = inhibition, hits mostly inhibitors; also: potency is read from the fitted curve at half-maximal effect; nearly all actives have a fitted effect of over 75% in size
# Target sequence (Q96KQ7 913-1193 limits assumed): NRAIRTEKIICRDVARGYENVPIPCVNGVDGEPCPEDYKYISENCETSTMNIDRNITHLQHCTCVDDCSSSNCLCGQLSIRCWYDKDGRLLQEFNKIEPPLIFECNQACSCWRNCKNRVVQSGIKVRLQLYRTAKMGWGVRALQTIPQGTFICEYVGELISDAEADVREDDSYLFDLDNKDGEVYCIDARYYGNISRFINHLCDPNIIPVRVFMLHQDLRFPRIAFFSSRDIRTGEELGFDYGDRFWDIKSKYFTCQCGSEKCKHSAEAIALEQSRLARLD
#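 G9a (20 nM) was preincubated 15 min with compound, then reacted 2 h at room temperature with 500 nM biotin-H3K9 peptide and 20 µM SAM. Monomethyl-H3K9 detected by AlphaScreen using anti-H3K9me1 antibody.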
# Tau fluor cs: counter-screen for tau fibril formation inhibitors; tau K18 P301L (four-repeat tau fragment) Alexa594 fluorescence, heparin fibrillization; Potency, µM (top dose mostly 57.7 µM), for inactives: top-dose activity change, negative = decrease; hit rate 0.93% among 280,000; AID 1463; also: potency is read from the fitted curve at half-maximal effect; nearly all actives have a fitted effect of over 55% in size
#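 Human K18 P301L tau (15 uM unlabeled plus 0.24 uM Alexa 594-labeled, final) in 100 mM sodium acetate pH 7 was mixed with compound and 20 uM heparin and incubated 6 hr at 37 C.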
# Tau FP inhib: inhibitors of human tau fibril formation | P10636 | K18 P301L tau heparin fibrillization, Alexa594 FP, 6 h | Potency, µM (doses to about 57.7 µM), for the others: at the highest dose activity, negative = inhibition, hits mostly inhibitors | hit rate 0.39% among 280,000 | AID 1468; also: potency is read from the fitted curve at half-maximal effect; nearly all actives have a fitted effect of over 55% in size
#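 FP of Alexa 594-tau after heparin (20 uM) induction. Substrate: human K18 P301L, 15 uM unlabeled, 0.24 uM labeled. Buffer 100 mM sodium acetate pH 7. 6 hr, 37 C.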
# * marks the source's active call; other numbers are inactive results; ? = inconclusive; · = not tested or not shown; [ ] = dose if it differs, or a comment. Sampled rows, rich in hits. Any-hit rate of the full collection: about 11%. Unless noted, calls follow the shape of the dose curve; as a rule, active = well fitted curve in the direction sought with a large enough effect; inconclusive = small, poorly fitted or top-dose-only effect, or another doubt; inactive = no such curve, though single readings can be large; an effect the other way counts as inactive or inconclusive. Unless noted, % is scaled to controls: 0 for no effect and ±100 for the full control effect.
SMILES,Sfp inh,FBPA coupling cs,Tau ThT inhib,G9a inh,Tau fluor cs,Tau FP inhib
Nc1ccc(C(=O)O)cc1,-4%,1,-2%,0%[59 µM],-9%,-8%
C/C(CC1CC(COCCC(C)C)OC1=O)=N\NC(N)=S (stereo not drawn),79µM*,-1,-1%,7%[0.501 µM],2%,2%
COC(=O)c1ccc(/C=C/C(=O)c2ccc(OC)cc2)cc1,4%,1,?,-8%,-2%,8%
COc1ccc(-c2nc(-c3ccccn3)ncc2S(C)(=O)=O)cc1,16%,-1,-3%,-2%,-1%,-4%
CCS(=O)(=O)c1nc(S(=O)(=O)c2ccc(C)cc2)c(N2CCC(O)CC2)s1,6%,·,·,·,·,·
COC(=O)c1cc(=O)nc2sc(-c3ccc(F)cc3)nn12,22µM*,0,-16%,4µM*,-10%,4%
O=C(NC1CCCCC1)C(=S)N1CCOCC1,50µM*,-2,-4%,?,0%,-3%
Cc1cccc2nc(-c3ccc(N(C)C)cc3)c(Nc3ccc4c(c3)OCO4)n12,·,·,?,2.2µM*,?,-3%
CC(=O)Nc1ccc2sc(C)nc2c1,3%,-1,-9%,·,-6%,-1%
COc1cc(/C=C/C(=O)OCC(=O)Nc2oc(C)c3c(C)n[nH]c(=O)c23)ccc1OC(F)F,·,·,·,14µM*,·,·
Cc1cc(C)n(-c2ccc(C(=O)OC(C)C(=O)Nc3ccc(C(N)=O)cc3)cc2)n1 (stereo not drawn),·,·,·,79µM*,·,·
Fc1ccc(NC(=S)Nc2cccnc2)c(F)c1F,-16%,3,5%,?,6%,8%
COCCNc1nnc(SCC(=O)Nc2sc3c(c2C(=O)c2ccccc2)CCCC3)s1,?,-10,?,45µM*,-28%,3%
Cc1ccc(-c2noc(CNC(=O)c3ccc(C)c(Cl)c3)n2)cc1,·,·,-8%,5%[59 µM],?,?
S=c1[nH]nc(C2CCCCC2)n1/N=C/c1ccccc1,-11%,0,·,20µM*,·,·
NS(=O)(=O)c1ccc(NC(=S)NC2CCCCC2)cc1,7.9µM*,-11,3%,25µM*,-3%,-10%
CC(=O)/C(=N\Nc1ccc(C)cc1)N1CCOCC1,-6%,1,-14%,28µM*,-18%,0%
CCC(c1nnc(SCc2nc3ccccc3s2)n1Cc1ccccc1)N(C)C (stereo not drawn),-15%,3,?,50µM*,-1%,0%
COc1ccc(N/N=C(\C=N\O)C(=O)c2ccc(OC)cc2)cc1,0%,4,13µM*,50µM*,?,16%
O=C(NCc1ccc(F)cc1)C1CCN(S(=O)(=O)c2cccc3nonc23)CC1,15%,1,·,3%,·,·
COc1ccccc1CNc1ccc(-c2nc(-c3ccncc3)no2)cc1[N+](=O)[O-],·,·,9%,-18%[59 µM],-2%,-14%
CCc1cc2c3c([nH]c2cc1S(=O)(=O)NCCCOC)CC(C)(C)CC3=O,9%,-1,·,5%,·,·
CCCn1c(=N)n(CC(=O)c2ccc(Cl)cc2)c2ccccc21,16%,0,·,0%,·,·
O=C(NC(Cc1c[nH]c2ccccc12)C(=O)N/N=C/c1cccc2ccccc12)c1cccs1 (stereo not drawn),18%,0,10%,2%[59 µM],?,?
CN1CCN(NS(=O)(=O)c2ccc(Cl)s2)CC1,-11%,0,18µM*,1.6µM*,-25%,?
SMILES,Sfp inh,FBPA coupling cs,Tau ThT inhib,G9a inh,Tau fluor cs,Tau FP inhib
O=[N+]([O-])c1ccc(/C=N/N2CCN(Cc3ccccc3)CC2)cc1,-1%,-2,·,50µM*,·,·
O=[N+]([O-])c1ccc(C[n+]2ccc(Cc3ccccc3)cc2)cc1,-15%,-42*,?,13µM*,-6%,-5%
O=c1c2ccccc2nc(COc2ccccc2)n1/N=C/c1ccc(O)c(O)c1,-1%,-7,·,3.2µM*,?,8%
COc1ccc(C(=O)N2CC(=O)Nc3ccc(C)cc3C2c2ccc(F)cc2)c(OC)c1 (stereo not drawn),·,·,-8%,-3%[59 µM],-5%,-2%
CCOc1ccc(CCNC(=O)CCc2c(C)nc3cc(-c4ccccc4OC)nn3c2C)cc1,·,·,?,?,-2%,?
CCOc1ccc(CC(=O)NCCS(=O)(=O)N2CCN(c3ccc(OC)cc3)CC2)cc1,·,·,3%,-27%[59 µM],1%,-1%
O=C(N/N=C/c1cc(Br)cc(Br)c1O)c1ccncc1,6%,5,?,50µM*,-28%,11%
Cc1onc(-c2ccccc2Cl)c1C(=O)Oc1cc(F)cc(F)c1,·,·,-2%,46%[59 µM],-13%,?
COc1cc2c(c(OC)c1)C(c1cc(OC)c(OC)c(OC)c1)CC(=O)N2 (stereo not drawn),·,·,3%,6%[59 µM],5%,5%
CCOc1ccc(NC(=O)CN(C)C(=O)Cc2c[nH]c3ccccc23)cc1OCC,·,·,·,50µM*,·,·
Cc1ccccc1NC(=O)c1sc2nc(N3CCOCC3)c3c(c2c1N)CCCC3,?,·,·,-1%[0.0925 µM],·,·
CCOC(=O)CSc1nnc(N)s1,-2%,0,-10%,18µM*,-5%,-1%
Cc1c(C)[n+](=O)c2c(n1[O-])C(Br)CCC2Br (stereo not drawn),-13%,1,?,1µM*,-12%,-11%
CCOc1cccc(-c2nnc3sc(C4CCCCC4)nn23)c1,?,0,-18%,35µM*,-7%,3%
COc1ccc(Nc2c(-c3ccc(Cl)cc3)nc3cnccn23)cc1OC,·,·,?,13µM*,?,8%
CCCCN(CC)CCCNC(=O)Cn1ncc2c3ccccc3n(Cc3ccccc3F)c2c1=O,·,·,-4%,-21%[59 µM],-13%,-4%
Cc1nc(C)c(-c2csc(Nc3ncccc3C)n2)s1,-12%,4,·,·,·,·
Cn1c(CC(=O)Nc2ccc(Cl)c(Cl)c2)n[nH]c1=S,-24%,0,-5%,14µM*,-13%,-9%
O=C(COc1ccccc1[N+](=O)[O-])N/N=C/c1ccc(O)c([N+](=O)[O-])c1,-4%,11,?,50µM*,-4%,7%
CC(=O)C1=C(O)C(=O)N(c2ccc(O)cc2)C1c1ccc(F)cc1 (stereo not drawn),2%,3,·,?,·,·
NC(=O)C1CCCN(C(=S)NCc2ccc3c(c2)OCO3)C1 (stereo not drawn),15%,4,5%,50µM*,4%,7%
COc1ccc(C(=O)NC(=S)N(C)C2CCCCC2)cc1,1%,·,·,79µM*,·,·
COc1ccccc1N1CC=C(c2cccc([N+](=O)[O-])c2)NC1=O,-11%,1,?,40µM*,-17%,-5%
